# According to PubChem BioAssay AID485317 (Broad Institute, 2010):
# In all, about 290,000 compounds went through this assay and about 11,000 (3.8%) were called active. The sample holds actives, similar compounds and a random draw of the others, so the mix is not that of the screen.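 Rule for the calls: active = mean replicate inhibition above about 79%, with every replicate also reaching it (limit read from the data); inconclusive = only one of the two criteria met; inactive = mean below limit and not every replicate reaching it.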
# Biological target: FAD-linked sulfhydryl oxidase ALR (Homo sapiens) (UniProt P55789)
# Sequence (P55789 whole entry, looked up): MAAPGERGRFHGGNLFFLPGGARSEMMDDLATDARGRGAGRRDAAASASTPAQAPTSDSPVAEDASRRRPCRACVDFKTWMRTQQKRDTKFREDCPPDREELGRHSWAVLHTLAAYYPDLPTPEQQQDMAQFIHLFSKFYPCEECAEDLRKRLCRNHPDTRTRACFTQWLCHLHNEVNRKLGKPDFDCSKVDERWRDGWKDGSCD
# Experiment: inhibitors of human ALR sulfhydryl oxidase, primary screen, biochemical, H2O2 detection, HRP-luminol luminescence, single point (AID 485317)
# Details: purified ALR, DTT oxidation, stronger effect = higher value, concentration not given here
row,SMILES,inhibition
1,O=C(C1=C(O)C(=O)N(c2ncccn2)C1c1cccs1)c1ccco1 (stereo not given),21.9% (inactive)
2,CCOC(=O)c1sc(NC(=O)CSc2nc(O)c(Cc3ccccc3)c(=O)[nH]2)nc1C,98.6% (active)
3,C=CCNC(=O)COc1coc(CN2CCN(Cc3ccccc3)CC2)cc1=O,-3.07% (inactive)
4,CCCCCCCNC(=O)C1(CC2CC(c3cccc(Br)c3)=NO2)CCN(C(=O)c2cc(OCC)c(OCC)c(OCC)c2)CC1 (stereo not given),-9.32% (inactive)
5,Cc1ccc(-c2cc(C(=O)N3CCc4ccccc4C3)no2)cc1,-5.44% (inactive)
6,COc1ccccc1N=Cc1c(O)c2ccccc2oc1=O,0.366% (inactive)
7,COc1ccc(N2CCN(S(=O)(=O)c3ccc4c(c3)N(C(C)=O)CCO4)CC2)cc1,89.8% (active)
8,Cc1ccc(S(=O)(=O)c2ccc(Oc3ccccc3)cc2)cc1,-8.5% (inactive)
9,Cn1nnnc1SCC(=O)Nc1sccc1C(N)=O,23.5% (inactive)
10,Cc1cnc(NC(=O)c2ccc(Cl)nc2)s1,-5.29% (inactive)
11,Cc1ccc(-c2csc(NC(=O)c3cnccn3)n2)cc1C,-0.38% (inactive)
12,COc1ccc(/C=N/Nc2cc(N3CCOCC3)nc(C)n2)c(OC)c1,32.1% (inactive)
13,Cc1cc(NC(=O)CSCc2nc(-c3cccc(Cl)c3)oc2C)no1,96.6% (active)
14,COc1ccc(CNC(=O)C2(CC3CC(c4ccccc4)=NO3)CCN(C(=O)c3cccc(O)c3)CC2)cc1 (stereo not given),-2.44% (inactive)
15,N#CCc1c(C#N)c(N)nc(N2CCCC2)c1C#N,6.64% (inactive)
16,COc1ccc(Cc2nnc(SCC(=O)N(c3ccccc3)C(C)C)n(N)c2=O)cc1,-4.76% (inactive)
17,C=CCn1c(CNC(=O)c2ccco2)nnc1SCC(=O)c1ccc(OC)cc1,29.4% (inactive)
18,COc1ccc(NS(=O)(=O)c2ccc(C)c(C(=O)N(C)Cc3ccc(OC)cc3OC)c2)cc1,-17.9% (inactive)
19,Cn1cc(Cl)c(C(=O)NNC(=S)Nc2cccc(Cl)c2)n1,89.2% (active)
20,NC(=O)c1c(NC(=O)CSc2nc(N)cc(=O)[nH]2)sc2c1CCCC2,36% (inactive)
21,Cc1cccc(NC(=O)C2CCN(S(=O)(=O)c3cccc4cccnc34)CC2)c1,88.1% (active)
22,COC(=O)c1ccccc1NC(=S)NC(=O)c1ccccc1F,97.1% (active)
23,CCOc1ccc(-n2c(SCC(=O)Nc3cc(C(=O)O)ccc3Cl)nc3ccccc3c2=O)cc1,-3.41% (inactive)
24,CCN(C[C@H]1N[C@@](CC)(C(=O)OC)[C@H]2C(=O)N(Cc3ccccc3)C(=O)[C@@H]12)S(=O)(=O)c1ccc(C(F)(F)F)cc1,17.3% (inactive)
25,COc1ccc(S(=O)(=O)Nc2ccc3cn[nH]c3c2)cc1[N+](=O)[O-],-7.76% (inactive)
